This is a sample that favours compounds with a hit; in the whole collection about 2.1% have one here.
p53 reactivation – restores transcriptional activity of mutant p53; H1299 p53-A138V BP100-luciferase reporter, luminescence, 24 h; Potency, µM (highest dose often 92.2 µM), for inactives: at the highest dose activity change, positive = activation, actives largely listed as activators; hit rate 0.063% among 320,000; note: potency is the fitted concentration of half-maximal effect; % of control where 0% means no effect; nearly all actives have a fitted effect of over 45% in size
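H1299 (p53-null), stable ts p53-A138V + BP100-Luc; 1000 cells/well, Opti-MEM/10% FBS; cpd 4 pt, 1:5; 24 h, 37 deg C, 5% CO2; detection reagent 10 min RT; luminescence.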
Giardia kill – Giardia lamblia killing. Giardia lamblia trophozoite viability. activity change, % at 7.66 µM, hits read low. hit rate 0.15% among 340,000. AID 540267; in the data active = activity change below about -80%; inconclusive = between about -30% and that limit;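 note: parasites exposed to compound for two days anaerobically before the ATP read; % is set by controls: 0 for no effect and ±100 for the full control effect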
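Trophozoite viability was measured as ATP-dependent luminescence, read 15-30 min after reagent addition. Before that, parasites at 100 cells/well were exposed to compounds for 48 h, anaerobically, at 37 deg C.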
uPA surface inh – inhibitors of cell surface uPA generation; cell surface uPA generation assay, qHTS; Potency, µM (titrated, usually from 38.3 µM), for inactives: at the highest dose activity change, negative = inhibition, actives largely listed as inhibitors; hit rate 0.31% among 330,000; active = well fitted inhibition curve with a large enough effect; inconclusive = small, poorly fitted or top-dose-only effect; inactive = no such curve, though single readings can be large or run the other way; tested in mouse RAW 264.7 cells; note: potency is the fitted concentration of half-maximal effect; % is set by controls: 0 for no effect and ±100 for the full control effect; nearly all actives have a fitted effect of over 55% in size
ClpP mod – qHTS Assay for Activators of ClpP; ATP-dependent Clp protease proteolytic subunit (Bacillus subtilis (strain 168)), P80244; Potency, µM (doses to about 57.5 µM), without a hit: top-dose activity change, negative = active; hit rate 1.9% among 340,000; purified B. subtilis ClpP, FRET peptide cleavage, 20 min; active = well fitted falling curve with a large enough effect; inconclusive = small, poorly fitted or top-dose-only effect; inactive = no such curve, though single readings can be large or run the other way; note: potency is the fitted concentration of half-maximal effect; the source files actives as falling curves though it sought activators and does not explain the sign; nearly all actives have a fitted effect of over 65% in size
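Purified B. subtilis ClpP, 10 microg/mL final in Tris/HCl pH8 with KCl, BSA, glycerol and Tween-20, cleaved an Abz/nitrotyrosine-quenched decapeptide. Fluorescence (ex 320, em 430) was read at 0 and 20 min at room temperature. Delta was normalized to 5.8 microM ADEP and DMSO/no-enzyme controls.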
B2AR arrestin – beta2AR (human) beta-arrestin recruitment activity. P07550. beta-arrestin recruitment to beta2AR, cell-based reporter. Potency, µM (top dose mostly 46.1 µM), inactives show at the highest dose activation, hits mostly activators. hit rate 0.02% among 330,000;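 note: potency is the fitted concentration of half-maximal effect; 0% = DMSO controls and full agonism = EC100 isoproterenol or metaproterenol; nearly all actives have a fitted effect of over 65% in size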
Target sequence (P07550 whole entry, looked up): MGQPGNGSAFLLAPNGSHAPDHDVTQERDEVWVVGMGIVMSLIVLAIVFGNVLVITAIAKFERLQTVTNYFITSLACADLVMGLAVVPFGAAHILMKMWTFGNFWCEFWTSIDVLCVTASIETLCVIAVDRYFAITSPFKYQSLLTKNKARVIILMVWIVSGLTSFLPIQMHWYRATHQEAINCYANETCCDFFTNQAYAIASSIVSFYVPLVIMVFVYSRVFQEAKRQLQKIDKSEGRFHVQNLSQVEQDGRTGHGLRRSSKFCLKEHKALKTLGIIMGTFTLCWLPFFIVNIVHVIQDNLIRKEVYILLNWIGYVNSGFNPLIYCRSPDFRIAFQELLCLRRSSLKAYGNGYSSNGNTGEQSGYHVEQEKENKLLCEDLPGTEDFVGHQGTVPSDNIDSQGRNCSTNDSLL
Mito fusion act – inhibitors of mitochondrial division or activators of mitochondrial fusion; S. cerevisiae fusion-defective mutant growth rescue, CellTiterGlo 48 h; Potency, µM (series often up to 46.1 µM), for the others: at the top dose growth rescue (activation), actives largely listed as activators; hit rate 0.23% among 320,000; AID 485298; note: potency is the fitted concentration of half-maximal effect; % of control where 0% means no effect; nearly all actives have a fitted effect of over 45% in size
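Compounds are tested for their ability to restore growth of mitochondrial fusion-defective yeast strains at non-permissive 37C in YPEG medium over 48 hours. Viability is quantified by luciferase luminescence.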
Starred values were filed as active, the others as inactive; ? = inconclusive; · = no result given. Unless noted, calls come from the whole dose curve; as a rule, active = well fitted curve in the direction sought with a large enough effect; inconclusive = small, poorly fitted or top-dose-only effect, or another doubt; inactive = no such curve, though single readings can be large; an effect the other way counts as inactive or inconclusive.

SMILES | p53 reactivation | Giardia kill | uPA surface inh | ClpP mod | B2AR arrestin | Mito fusion act
O=C(CCl)N=c1sccn1Cc1cccc2ccccc12 | -11% | 14 | 0.22µM* | -1% | 0% | -2%
Fc1cccc(Cl)c1Cn1c(-c2cccs2)nc2ccccc21 | · | · | · | 4% | · | ·
Cc1ccc(C2CC(=O)N(Cc3ccccc3)c3c2c(C)nn3-c2nc(C)cc(C)n2)cc1 (centres undefined) | · | · | · | 1% | · | ·
O=C(OCC(=O)N1CCc2ccccc21)c1ccc[nH]c1=O | -2% | 3 | 1% | 28µM* | 0% | -3%
O=[N+]([O-])c1cc([N+](=O)[O-])c2nonc2c1Nc1ccccc1O | 18% | -7 | 5.6µM* | 0% | -1% | -7%
COc1cc2[nH]c(=O)n3nc(-c4ccccc4)nc3c2cc1OC | 6% | 6 | 6% | ? | 0% | -2%
COc1ccc(/C=C/C(=O)c2c(O)c(OC)c3occc3c2OC)cc1OC | · | · | · | -1% | · | ·
CC(=O)c1c(C)[nH]c(C(=O)COc2ccc3ccc(=O)oc3c2)c1C | -3% | -12 | -6% | 32µM* | 0% | 19%
Cc1ccc(-n2ncc3c(NC(C)c4ccccc4)ncnc32)cc1 (centres undefined) | · | · | · | 4% | · | ·
CCOC(=O)COc1cccc2c(=O)n(CC(=O)NCc3ccc4c(c3)OCO4)ccc12 | 8% | -12 | 1µM* | -29% | 0% | -5%
Cc1cccc2c(N)c3c(nc12)N(C)CC3 | 1% | ? | ? | 5% | 0% | -6%
Cc1[nH]c2ccccc2c1-c1nc2ccccc2[nH]1 | 22% | -3 | -6% | 16µM* | -1% | 19%
Cc1c(Cl)cccc1NC(=O)c1cnc2sc(N3CCOCC3)nn2c1=O | · | · | · | -4% | · | ·
Cc1ccc(NC(=O)c2oc3ccccc3c2NC(=O)c2ccc(F)c(F)c2)cc1 | · | · | · | -24% | · | ·
Cc1oc2c(c1C(=O)N1CCC(C)CC1)C(=O)c1ccccc1C2=O | -20% | ? | 10µM* | -2% | 0% | -5%
CN1CCC(=NNC(=O)C(=O)NC2CCCC2)CC1 | 2% | 6 | 2% | 32µM* | 0% | -1%
O=C(Nc1ccc2c(c1)C(=O)NC2=O)c1cc(Cl)ccc1Cl | 5% | 6 | 10% | 32µM* | 0% | 0%
Cc1ccc2c(c1)C(c1ccc(F)cc1)N(C(=O)COc1ccc(Cl)cc1Cl)CC(=O)N2 (centres undefined) | · | · | · | 1% | · | ·
CCOc1cc(C2CC(=O)Nc3c2c(=O)nc(SCc2cccc(Cl)c2)n3C)ccc1O (centres undefined) | · | · | · | -2% | · | ·
CCc1ccc(CNC(=O)CCCn2c(=O)c3cccn3c3cccnc32)cc1 | -3% | -4 | -3% | -17% | -2% | 11µM*
CCCCc1cc(=O)oc2cc(C)cc(OCC(=O)NCC3CCC(C(=O)O)CC3)c12 (centres undefined) | · | 20 | 0% | 5% | 0% | 0%
Cn1ccc2cc(S(=O)(=O)N3CCCN(C(=O)Nc4ccccc4Br)CC3)ccc21 | · | · | · | -14% | · | ·
COc1ccc(C)cc1-n1nnc(C(=O)Nc2cccc(SC)c2)c1C | · | · | · | -8% | · | ·
CN1CCN(c2oc(-c3ccc(OCc4ccc(Cl)cc4)cc3)nc2C#N)CC1 | · | -12 | · | -22% | · | ·
Cc1cccc(CSC(=N)N)c1 | ? | -19 | -4% | 13µM* | 0% | -2%
SMILES | p53 reactivation | Giardia kill | uPA surface inh | ClpP mod | B2AR arrestin | Mito fusion act
COc1cc(/C=C2\SC(N3CCCCC3)=NC2=O)cc(OC)c1OC | -1% | 12 | -12% | · | 5% | 5µM*
c1ccc(-c2sc3ccccc3c2-c2ccc(OCCN3CCOCC3)cc2)cc1 | -3% | -4 | 13% | 32µM* | 0% | ·
c1ccc2c(c1)sc[n+]2CCC1CCCCC1 | · | · | · | -4% | · | ·
CCOc1cc2[nH]c(=O)n(Cc3ccccc3)c(=O)c2cc1OCC | 2% | -6 | -4% | 13µM* | -1% | -2%
COc1cc(NC(C)=O)c2ncccc2c1NC(C)=O | 0% | -7 | 20% | -6% | 8% | 5%
CCOC(=O)c1c(S(=O)(=O)N2CCC(C(=O)N3CCN(c4ccc(F)cc4)CC3)CC2)c(C)n(C)c1C | · | · | · | -1% | · | ·
O=C(Nc1ccc(Cl)c(Cl)c1)Nc1nccs1 | ? | -17 | 3.2µM* | -1% | 0% | -36%
